Paper PMC10163288
The list is a sample of the results. How many sequences the whole screen found active is unknown.

B1: il2ra_site2_2erj_normal_mot_HHH_b1_08185_000000063_0001_41_55_H_._HHH_b1_04971_af2_0001_0000600015_0000001_0 (protein)
chain: SSSSSDSAEEALELAKEAYEKGDRSEVELILRYLELSLEDANDPRVEEAYELVEELLEELSSSSS
B2: il2ra_site2_3nfp_normal_mot_HHH_b1_01086_000000225_0001_20_36_H_._HHH_b2_03611_0001_0000300035_0000001_0 (protein)
chain: SSSSSEAEEELERLLRELEELLKRDPEEAHRLSARALNLAYEARDFEIFARLADISFALASSSSS
B3: il2ra_site1_3nfp_sap_16_mot_5dea99290cf7e133ebc5b763b21a7a39_0001_000000141_0001_34_49_H_._ems_3hC_617_0002_0001_0000300017_0000001_0_0001 (protein)
chain: NDKIAERLVRQAVEQNSPRILKKILEDLERVLGDPEEARERLRELLELVLGDPEEVERLLELAEE
B4: il2ra_site1_3nfp_sap_8_mot_93ec910cbd4ebb8dd092c1ac1e61ab37_0001_1_af2_000000101_0001_16_31_H_._22fa1065b69cf192845a0250a7ccff51_0001_1_0001_0000400021_0000001_ … (protein)
chain: SSSSDSVEWLQEMIERAFENNDRRQLRVLIKILEKAAEQFGDPEVEKLLEEAERLLEELNSSSSS
B5: il2ra_site1_3nfp_normal_mot_HHH_b2_04366_af2_000000103_0001_1_19_H_._d3e5e791db42274430e6ef9f54efc4f5_0001_af2_0001_0000100007_0000001_0_af2pred_0001_af2pred_sw … (protein)
chain: SAKEISELLREAARKDPEVSELLWEALRLFVKNEEEALRLLEELLKELGDPLVEEVLRLLEELAK
B6: il2ra_site1_1z92_sap_8_mot_a31c9f16200a66e5ad31ddff700483a3_0001_1_000000069_0001_19_32_H_._HHH_b1_03395_0001_0000300021_0000001_0_0001_af2pred_0001_af2pred_1 (protein)
chain: PEELAEEARELLENGNPEEARKVLEKLAKELGTEEAFKLDLERAERFTGNPEVALKALIAALARH
B7: il2ra_site2_2erj_normal_mot_HHH_b1_06697_000000025_0001_41_54_H_._HHH_b2_03722_0001_0000300007_0000001_0_af2pred_0001_1_af2pred_swapped (protein)
chain: SSSSSDKEEVEERVREILEEAEQVRDPREALKILEKADRLASENNNEEALELIHEVLQRLSSSSS
B8: il2ra_site2_3nfp_sap_15_mot_HHH_b1_07089_af2_000000257_0001_1_17_H_._51cc31007119fa75359d0ea3f4aa2c22_0001_1_0001_0000100009_0000001_0_0001 (protein)
chain: SSSSSAAEDSVHVLKRELEELGDRESIEELERLLEEIKEHNDPRLLLELYALLLRLYEESSSSSS
B9: il2ra_site1_1z92_sap_21_mot_35b94aac26684153dbcc4bf06a514b74_0001_1_000000068_0001_35_49_H_._HEEHE_2006_af2_0001_0000400023_0000001_0_0001_af2pred_0001_af2pred (protein)
chain: SSSSDEEEAAEEIVREVVEKLGLSEEDREALERDAEQSLRRGISERSVKQALEKAAKRERSSSSS
B10: il2ra_site1_1z92_sap_11_mot_HHH_b2_00249_af2_000000052_0001_39_52_H_._HHH_b2_00616_af2_0001_0000400013_0000001_1_0001_af2pred_0001_af2pred (protein)
chain: SSSSSEKRKEALELFEEANELFKRGNDEEAQELLRRALELAEEAGNRVLARAIEQALEDAESSSS
B11: il2ra_site2_2erj_sap_22_mot_HHH_b2_08130_000000073_0001_1_17_H_._HHH_b1_02674_0001_0000300003_0000001_0_0001 (protein)
chain: SSSSDVEELLEEIEELLRRGDREEAERLLHEAAELAFERNDFELFTEVVEVAHEIDRLRVSSSSS
B12: il2ra_site2_3nfp_normal_mot_HHH_b1_01086_000000225_0001_20_36_H_._HHH_b1_01202_0001_0000300006_0000001_0_af2pred_0001_af2pred_swapped (protein)
chain: SSSSDHERFALRAALLEIEVAIEAGDEKKVEKLIERLEILIKRLNDEEMEELLRKLKEELSSSSS
B13: il2ra_site2_3nfp_normal_mot_HHH_b1_00660_af2_000000090_0001_40_57_H_._HHH_b1_07775_af2_0001_0000100002_0000001_1 (protein)
chain: SSSSDEELEEEVEKLLEEAKKIEDKFEAFALVLRAREIAERLGDEELKQLVARVALEIYESSSSS
B14: il2ra_site1_3nfp_normal_mot_eb5a5eebac1e5153f932cc6c3f4b2787_0001_af2_000000065_0001_18_33_H_._31bff7180b20e3ed47766ceefd9934be_0001_af2_0001_0000200025_0000001 … (protein)
chain: DEEKELAELIAEAVEKNDPELLEEVVQELLKKLGDPKEASRLFEELLRKAGLSPEEIYLAMELVV
B15: il2ra_site2_2erj_normal_mot_HHH_b1_04373_af2_000000118_0001_18_33_H_._HHH_b1_02368_af2_0001_0000200015_0000001_0 (protein)
chain: SSSSDEELREEVEELLERAREAYEEGDLELVYELAVEAAHFAARNQDEELLELILEVVERLSSSS
B16: il2ra_site1_1z92_normal_mot_HHH_b1_03515_000000289_0001_1_19_H_._HHH_b2_07175_0001_0000100001_0000001_0 (protein)
chain: SSSSDRLERAAEIIVRVAVEANGLSEEQEKELEELARELVERGLDPLEIIKLLDRLAAELSSSSS
B17: il2ra_site2_2erj_sap_28_mot_HHH_b1_06697_000000025_0001_41_54_H_._HHH_b1_07674_0001_0001200015_0000001_1_0001 (protein)
chain: SSSSSDVKEAYEEIAELLARAAHIKDPEEVRKLLEEAERLAEENNDPFARKYVEFARRDFSSSSS
B18: il2ra_site1_1z92_normal_mot_HHH_b2_01902_af2_000000252_0001_25_40_H_._HHH_b1_06549_af2_0001_0000100014_0000001_0_af2pred_dldesign_0_af2pred (protein)
chain: SSSSSPLERAARQYVDAIKEIAGLSDEQYAELLAEAERLAAAGVPVRDIAKALDKRAAELLSSSS
B19: il2ra_site2_3nfp_normal_mot_HHH_b2_00429_000000100_0001_21_37_H_._HHH_b1_08311_0001_0000300035_0000001_0 (protein)
chain: SSSSDEEVERLIEEAEELLRNGNPEEAKRVISRATDLAYEAGDHRLFALLVDLVAVVAHLLSSSS
B20: il2ra_site2_3nfp_normal_mot_HHH_b2_04451_000000238_0001_21_37_H_._HHH_b2_06904_0001_0000300014_0000001_0 (protein)
chain: SSSSSSDEEEIEELLELVEKIDDQLERLQVLLEASKLAAELGDEELAREVLRLFAEIQSSSSSSS
B21: il2ra_site1_3nfp_normal_mot_0eddeacbb14b769e73e254714f31e2f9_0001_af2_000000052_0001_37_51_H_._HHH_b1_00975_af2_0002_0000100004_0000001_0 (protein)
chain: SSSSSDEEELRERVEELLEEAKHVSEEEASRLIEEAYRLVQENGNQELADLIYRVMREMISSSSS
B22: il2ra_site2_3nfp_sap_4_mot_HHH_b2_00168_000000180_0001_1_21_H_._HHH_b2_05578_af2_0001_0000500013_0000001_0_0001 (protein)
chain: SSSSDDVEEYLRAALALAREAIKQGDEELAEKILEMIRKAAEDAKDEEALEEAEELLKLVGSSSS
B23: il2ra_site2_3nfp_normal_mot_HHH_b2_06150_000000217_0001_39_53_H_._HHH_b1_03322_0001_0000100005_0000001_0 (protein)
chain: SSSSDIEERIEELLEEAKELIENGDPERAQEVLQEATHLAYEIRNSELFMRVAELLYLLRSSSSS
B24: il2ra_site1_3nfp_sap_8_mot_HHH_b1_04221_000000040_0001_40_56_H_._16d56542c9725820401ab7c11c235cbe_0001_0001_0000300014_0000001_0_0001 (protein)
chain: SSSSNEAAREATELMREIRRLLKEGNPEEARKLLEELEELAERNNDPVLKWLVRQFEESINSSSS
B25: il2ra_site1_1z92_sap_8_mot_a31c9f16200a66e5ad31ddff700483a3_0001_1_000000069_0001_19_32_H_._HHH_b1_08052_0001_0000300018_0000001_0_0001_af2pred_0001_af2pred (protein)
chain: SSSSEESLRRLAERLVEDAAKLADLSEEQKEELEELAEELIKRGVDPHEIAKELERLADELSSSS
B26: il2ra_site2_3nfp_normal_mot_HHH_b2_00429_000000100_0001_21_37_H_._HHH_b2_03374_0001_0000300044_0000001_0_af2pred_0001_1_af2pred_swapped (protein)
chain: SSSSNHEEFALRAALISLKLAVEAGNEELVRRLYEDAERAAKNANDPEVLEELERVFEEFHSSSS
B27: il2ra_site2_2erj_sap_17_mot_HHH_b2_05720_000000165_0001_1_18_H_._HHH_b2_07625_af2_0001_0000700024_0000001_0_0001 (protein)
chain: SSSSSDEEEREAERITEEIEERIDDPEERLREFFRVAVELLREGDPRTAHILLRLAQEGSSSSSS
B28: il2ra_site2_2erj_sap_24_mot_4428453eb85d3cbdb794fa6b82d21c19_0001_000000044_0001_14_30_H_._HHH_b2_00328_0001_0000300019_0000001_0_0001 (protein)
chain: SSSSDELHRLYELANEILHALSRGDEELVEELLEELEKLAEEADSRVAKENVEALRKHLDSSSSS
B29: il2ra_site1_2b5i_normal_mot_f5ff40796168375b462bec8614a1db4a_0001_1_000000138_0001_53_65_H_._HHH_b1_04161_0001_0000400021_0000001_0_af2pred_dldesign_0_af2pred (protein)
chain: SSSSSLRELVEEIIAEVKRLVAEGKLEEARKLAILALRLARKAEDPELVARVEALLETLESSSSS
B30: il2ra_site2_3nfp_normal_mot_HHH_b2_06150_000000217_0001_39_53_H_._HHH_b2_05434_af2_0001_0000100005_0000001_0 (protein)
chain: SSSSDEEEVEKLLKKAEELRERGNPEEARKLLREATQIAYERRDSELFFLVAEVLFEVLLSSSSS
B31: il2ra_site1_1z92_normal_mot_HHH_b2_00827_000000099_0001_20_37_H_._HHH_eva_0327_af2_0001_0000100007_0000001_0 (protein)
chain: SSEEELEELVEKIREVAEEKGDERLRRALERARFVLRELELGANSERAREIAEEAIKALYKTVVS
B32: il2ra_site1_3nfp_normal_mot_HHH_b1_04049_af2_000000244_0001_42_55_H_._HHH_b1_01786_0001_0000400012_0000001_0_af2pred_0001_af2pred (protein)
chain: SSSSDDKKRIQKLLREIMRLSKEGDEEEAEKLLEEVEELAREAGDPVAELLVELLKKILNSSSSS
B33: il2ra_site1_1z92_normal_mot_1581cc1c700002558836ca695aafbf97_0001_1_af2_000000099_0001_17_32_H_._HHH_b2_05050_0001_0000200017_0000001_0_af2pred_0001_af2pred (protein)
chain: SSSSDEEVERLVEELVEEFNLSEEEEKELRRIARSAEELGADPELVKKALEHFVEFLKRKGSSSS
B34: il2ra_site1_1z92_normal_mot_HHH_b1_04604_af2_000000029_0001_42_56_H_._HHH_b2_03915_0001_0000100005_0000001_0_af2pred_0001_af2pred (protein)
chain: SSSSDAELAAEADELLAEGNPEKVEEVLEEIRRAAEERDSRRLKEILENLEEELRELEEESSSSS
B35: il2ra_site1_2b5i_sap_12_mot_HHH_b2_04463_af2_000000056_0001_43_55_H_._HHH_b2_02114_af2_0001_0000100003_0000001_1_0001 (protein)
chain: SSSSNEAAREARELMEKLDEAFRRGDEELLEELLEEIEEFLKEQDDKFLRLAMEQVREELSSSSS
B36: il2ra_site2_3nfp_normal_mot_HHH_b1_03557_000000106_0001_41_55_H_._HHH_b2_00561_0001_0000400025_0000001_0_af2pred_0001_1_af2pred_swapped (protein)
chain: SSSSSDEEREEVEELLEEAEHIEDEREVFIVLVEAFFLALELRDPELERLVREFLKEFRSSSSSS
B37: il2ra_site1_1z92_normal_mot_HHH_b1_03515_000000289_0001_1_19_H_._HHH_b1_01554_af2_0001_0000200013_0000001_0 (protein)
chain: SSSSSSEHAARAIVKVLVRVARLSEEQEKELQELAEELVKRGYSLLEIIKILDRVAVELSSSSSS

Molecular target: il2ra, P01589
Experiment: yeast display titration

il2ra, P01589, sequence (P01589 whole entry): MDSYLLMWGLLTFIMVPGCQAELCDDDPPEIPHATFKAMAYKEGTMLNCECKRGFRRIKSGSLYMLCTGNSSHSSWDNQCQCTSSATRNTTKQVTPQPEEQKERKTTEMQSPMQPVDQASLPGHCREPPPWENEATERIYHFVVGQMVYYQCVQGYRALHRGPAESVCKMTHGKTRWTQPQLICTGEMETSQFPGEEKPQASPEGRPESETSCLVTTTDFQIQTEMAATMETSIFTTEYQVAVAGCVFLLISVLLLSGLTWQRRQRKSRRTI

Apparent Kd, inactive:
B1 no binding seen
B2 no binding seen
B3 no binding seen
B4 no binding seen
B5 no binding seen
B6 no binding seen
B7 no binding seen
B8 no binding seen
B9 no binding seen
B10 no binding seen
B11 no binding seen
B12 no binding seen
B13 no binding seen
B14 no binding seen
B15 no binding seen
B16 no binding seen
B17 no binding seen
B18 no binding seen
B19 no binding seen
B20 no binding seen
B21 no binding seen
B22 no binding seen
B23 no binding seen
B24 no binding seen
B25 no binding seen
B26 no binding seen
B27 no binding seen
B28 no binding seen
B29 no binding seen
B30 no binding seen
B31 no binding seen
B32 no binding seen
B33 no binding seen
B34 no binding seen
B35 no binding seen
B36 no binding seen
B37 no binding seen
